Our source for the Potency and activity, negative = inhibition values is PubChem BioAssay AID2546 (National Center for Advancing Translational Sciences (NCATS), 2010).

About 11,000 (3.5%) of roughly 310,000 compounds were called active. About 8% were inconclusive and are not listed. What follows is part of a selection rich in actives, with near analogues and random picks from the rest. Where a call stands in place of a potency, no number is given. A number with no mark means an inactive call. The call rests on the fitted dose curve; in most records, active means well fitted inhibition curve with a large enough effect; inconclusive means small, poorly fitted or top-dose-only effect, or effect the other way; inactive means flat fitted curve, though single readings scatter.
Potency means the concentration at half of the fitted maximal effect.

This test in a line: VP16 counterscreen qHTS for inhibitors of ROR gamma transcriptional activity.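 Further: Gal4-VP16 expression switched on by copper sulfate through the metallothionein promoter; nearly all actives have a fitted effect of over 50% in size.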 The settings on record: Drosophila S2 Gal4-VP16 UAS-luciferase, luminescence, 20 h; series mostly up to 53.6 µM. For orientation: Counterscreens check selectivity or assay interference.
With `CC(=O)Nc1cccc([N+](=O)[O-])c1`, the Potency result is “inactive”.
Regarding `C/C(=N\NC(=O)c1cccnc1)c1ccc(-c2ccccc2)cc1`, the Potency entry was “inactive”.
The same measure, in the same setting: under `CCCCc1nc2cc(C(=O)N3CCCCC3CCO)ccc2o1` (stereo not given) stands “inactive”; under `Cc1[nH]c(C)c(S(=O)(=O)N2CCN(c3cccc(C(F)(F)F)c3)CC2)c1C(=O)N1CCCC1`, “inactive”.
Consider `COc1ccc(C(=O)NCC(=O)N/N=C/c2ccc([N+](=O)[O-])o2)cc1OC`, for which the Potency result was “inactive”.
On the same count and under the same terms, under `Cc1cccc(C(=O)NCC(=O)OCC(=O)N2CC3(C)CC2CC(C)(C)C3)c1` (stereo not given) stands “inactive”.
Same read-out and setting: for `COc1ccc(-c2[nH]ncc2/C=N/NC(=O)c2cc(Br)ccc2O)c(OC)c1` the value was 0.891 µM (active); for `CCc1ccc(NC(=O)N2CCc3ccccc3C2)cc1`, “inactive”; for `CC(Cc1cccs1)N(Cc1ccc(Cl)cc1)C(=O)c1ccncc1` (stereo not given), “inactive”.
The same measure, in the same setting: under `Cc1ccc(CNC(=O)CCN2C(=O)[C@@H]3Cc4ccccc4CN3C2=O)cc1` stands “inactive”; under `COc1ccc(COC(=O)c2ccc(Cl)c(S(=O)(=O)N3CCOCC3)c2)cc1F`, “inactive”.
Consider `C/C(=N\NC(=O)NC1CCCCC1)c1ccc(OC(F)F)cc1OC(F)F`, for which the Potency entry was “inactive”.
On the same count and under the same terms, for `CCOC(=O)C1(CCOC)CCN(Cc2cc3ccccc3s2)CC1` the value was “inactive”.
Same read-out and setting: under `COc1ccc(N(C(=O)c2snc(C(N)=O)c2N)C(C(=O)NC2CCCC2)c2ccc(C)o2)c(OC)c1` (stereo not given) stands “inactive”.
Still for that read-out and setting: for `CCOC(=O)c1c(C)[nH]c2c1-c1ccccc1C(=O)C2=O` the value was 2.82 µM (active).
For `Fc1ccc2[nH]c3c(N4CCN(Cc5ccc6c(c5)OCO6)CC4)ncnc3c2c1`, the Potency was 7.08 µM (active).
Still for that read-out and setting: under `CC(=O)NCC(=O)N1CCCC(C(=O)c2ccc3c4c(cccc24)CC3)C1` (stereo not given) stands “inactive”; under `COc1ccc(C2=Nn3c(nnc3-c3ccccc3O)SC2)cc1`, “inactive”; under `CC(C)Oc1ccc(CCc2n[nH]c(=S)n2Cc2ccccc2)cc1`, 15.8 µM (active).
On the same count and under the same terms, for `O=C(Nc1cc2ccccc2oc1=O)C1CCCCC1` the value was “inactive”; for `Cc1cc(-c2n[nH]c(=S)n2-c2ccc(C)c(C)c2)no1`, “inactive”; for `CN1CCN(C(=O)c2cnn(-c3ccccc3)c2NC(=O)c2ccc([N+](=O)[O-])cc2)CC1`, “inactive”.
Still for that read-out and setting: for `COc1cccc(CNC(=O)CCC2CCCN(C(=O)c3ccc(F)c(Cl)c3)C2)c1` (stereo not given) the value was “inactive”.
`Cc1cc2c(c(=O)n1Cc1ccccc1)C1O[C@](CCCCN3C(=O)c4ccccc4C3=O)(Cc3ccccc31)O2`: the activity, negative = inhibition was -4.77% [at 10 µM].
As for `COc1cc(/C=N/NC(=O)Cc2ccccc2)cc(OC)c1OC`, the Potency entry is “inactive”.
The same measure, in the same setting: for `NS(=O)(=O)c1ccc(Nc2nc(-c3ccccc3)cs2)cc1` the value was “inactive”.
With `CN(C)c1nc(=Nc2cccc(Cl)c2)ss1`, the Potency was 0.891 µM (active).
Still for that read-out and setting: under `O=C(Nc1ccccc1N1CCCCC1)c1cccc(F)c1` stands “inactive”.
Still for that read-out and setting: under `Cc1cccc(NC(=S)NCCc2ccc(F)cc2)c1C` stands 6.31 µM (active); under `O=C(COc1ccc(Br)cc1F)NC1CCN(Cc2ccccc2)CC1`, “inactive”; under `O=[N+]([O-])c1ccc2c(c1)Nc1nc3ccccc3nc1N2`, “inactive”.
Still for that read-out and setting: for `O=C(CC1Nc2ccccc2NC1=O)Nc1ccccc1` (stereo not given) the value was 5.01 µM (active); for `CCOCCCNc1c(CC)c(C)c(C#N)c2nc3ccccc3n12`, “inactive”.
`C[C@H]1[C@H]2c3nc4ccccc4n3C[C@H]1ON2C1CCCCC1`: the Potency entry is “inactive”.
On to `CCOC(=O)c1c(-c2ccccc2)csc1NC(=S)NC(=O)c1ccccc1`, for which the Potency was 6.31 µM (active).
With `O=C(Cc1cccs1)N/N=C/c1ccc(OCc2ccccc2)cc1`, the Potency entry is “inactive”.
Same read-out and setting: under `CCOC(=O)c1cnc(-c2ccccc2)nc1Oc1ccc(C)cc1` stands “inactive”.
As for `Cc1cccc(CNS(=O)(=O)c2ccc(-c3cnc(C4CC4)o3)cc2)c1`, the Potency result was “inactive”.
On the same count and under the same terms, under `COc1nnc(-c2ccc(C)c(S(=O)(=O)N(C)C)c2)c2ccccc12` stands “inactive”.
Same read-out and setting: under `COc1ccc(/C=C/C2=CC(C)(C)NC(=S)N2)c(OC)c1` stands 3.55 µM (active); under `CC(C)(C)c1cc[n+](-c2[nH]c(=O)sc2/C=N/N=C(\[O-])c2ccccc2)cc1`, “inactive”.
On the same count and under the same terms, for `COc1ccc(C(=O)c2c(C)c(CCC#N)n3ccccc23)c(OC)c1` the value was “inactive”; for `CC(=O)Nc1cccc(Nc2nc(-c3cccs3)nc3ccccc23)c1`, “inactive”; for `Cc1cc(S(=O)(=O)c2cc3ccc(O)c(C)c3oc2=O)ccc1F`, “inactive”.
Take `CCC(O)CNc1nc(-n2nc(C)cc2C)nc2sc3c(c12)CC(C)(C)OC3` (stereo not given): the Potency was 3.98 µM (active).
Still for that read-out and setting: for `CCn1c(C(C)NC(=O)c2ccc(C)cc2)n[nH]c1=S` (stereo not given) the value was “inactive”.
The same measure, in the same setting: for `O=C(CCl)NNc1cccc(Cl)n1` the value was “inactive”; for `C[C@H](C(=O)CC(=O)OC(C)(C)C)[C@H](O)c1ccc(C(F)(F)F)cc1`, “inactive”; for `COC(=O)N/N=C/c1cn(CCCOc2ccc(C)cc2)c2ccccc12`, 1 µM (active).
`COc1ccc(CN(C)C(=O)c2cc(-c3ccc(C)cc3C)nc3ccccc23)c(OC)c1OC`: the Potency result is “inactive”.
On the same count and under the same terms, under `CCCN1C2CCCC1CC(NC(=O)NC13CC4CC(CC(C4)C1)C3)C2` (stereo not given) stands “inactive”; under `COc1ccc(C(=O)Nc2ccc(N3CCC(C)CC3)cc2)cc1Br`, “inactive”.
The same measure, in the same setting: under `O=C(Nc1ccccc1N1CCCC1)c1ccc2ccccc2c1` stands “inactive”; under `O=C(/C=C/c1ccc(F)cc1)NC(=S)NNC(=O)c1cccnc1`, 10 µM (active); under `O=C(NCCc1ccccc1)c1ccc(OCCOc2ccccc2)cc1`, “inactive”.
Still for that read-out and setting: under `COc1ccc(NC(=O)c2nc(-n3nc(C)cc3C)ccc2Cl)cc1Cl` stands “inactive”.
Regarding `S=c1[nH]nc(-c2cccs2)n1/N=C/c1cccs1`, the Potency result was “inactive”.
On the same count and under the same terms, for `CCN1C(=NCCc2cccnc2)N[C@@H](c2ccccc2)C(C(=O)OC)=C1C` the value was “inactive”; for `CC1CCCN(CCCNC(=O)CN2C(=O)COc3ccc(S(=O)(=O)N4CCOCC4)cc32)C1` (stereo not given), “inactive”.
For `O=[N+]([O-])c1cccc2ncccc12`, the Potency result was “inactive”.
Still for that read-out and setting: under `COc1ccc(-n2nc(C(=O)NCC(=O)N3CCCCCC3)c3ccccc3c2=O)cc1Cl` stands “inactive”; under `COc1ccc(NC(=O)C2CCN(S(=O)(=O)c3ccc4[nH]c(=O)oc4c3)CC2)c(OC)c1`, “inactive”.
Still for that read-out and setting: under `CCSc1nc2sc3c(c2c(=O)n1-c1ccc(C)cc1)CCN(C)C3` stands “inactive”; under `COc1ccccc1CN1CC(C(=O)NCCc2cn[nH]c2)CCC1=O` (stereo not given), “inactive”.
On to `Cc1ccc(-n2c(-c3ccc(Cl)cc3)n[nH]c2=S)cc1`, for which the Potency is 2.51 µM (active).
